Results: PubChem BioAssay
Several values for one entry are separate records, joined by “and”; a condition that tells them apart may be missing. Equal values may be shown once. Activity calls are given as the source filed them.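 How the source made its calls, unless noted: active means normalized viability below 100% at a tested concentration; inactive means the rest.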

Assays:
[1] = sensitizers of A549 cells to miR-34 induction, primary screen, imaging, A549 dox-inducible miR-34, nuclei and caspase counts (AID 1347080;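 active means compounds whose cell count with miR-34 switched on is under 0.7 times the count with it off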); details: A549 miR-34 inducible, Hoechst nuclei count, 48 h
[2] = survival rescue of mitochondrial mutant cells in low glucose, primary screen, MELAS cybrids, Rieske KO mouse fibroblasts, CellTiter-Glo (AID 1508586;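 active means mean z-score across replicates of 1.96 or higher in either the MELAS or the Rieske mutant cell line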;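 further: z relative to plate mean and SD of compound and empty wells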)
[3] = ovarian cancer cell viability with rucaparib, profiling panel, oncology-focused library, rucaparib conditional (AID 1508598); details: patient-derived ovarian cancer cells, CellTiter-Glo viability, 144 h, stronger effect = lower value
[4] = LFS_MB_P medulloblastoma growth inhibition, cell-based, chromothripsis tumors, cisplatin or BGB combos (AID 1671449; in the data active means inhibition above about 80%;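 further: cells exposed for 96 hours; 0% = vehicle DMSO and 100% = killing by high DMSO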); details: LFS_MB_P medulloblastoma cells
[5] = HDN33 neuroblastoma growth inhibition, cell-based, chromothripsis tumors, cisplatin or BGB combos (AID 1671450; in the data active means inhibition above about 80%;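 further: cells exposed to compound for four days; 0% = vehicle DMSO and 100% = cell killing by high DMSO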); details: HDN33 neuroblastoma cells, stronger effect = higher value
[6] = ICB984 medulloblastoma cell growth inhibition, synergistic combos for chromothripsis tumors, cisplatin or BGB combos (AID 1671451; call rule not given here;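 further: cells exposed for 96 hours before readout; 0% = vehicle DMSO and 100% = killing by high DMSO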); details: ICB984 medulloblastoma cells, drug combinations, stronger effect = higher value
[7] = LFS_MB_1R medulloblastoma cell growth inhibition, synergistic combos for chromothripsis tumors, cisplatin or BGB combos (AID 1671452; in the data active means inhibition above about 80%;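 further: cells exposed for 96 hours before readout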); details: LFS_MB_1R medulloblastoma cells, stronger effect = higher value
[8] = HTB85 osteosarcoma cell growth inhibition, synergistic combos for chromothripsis tumors, BGB or cisplatin IC20 combos (AID 1671453; in the data active means inhibition above about 80%;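 further: cells exposed for 96 hours before readout; 0% = vehicle DMSO and 100% = high DMSO killing control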); details: HTB85 osteosarcoma cells, drug combinations, stronger effect = higher value
[9] = CRL2098 osteosarcoma cell growth inhibition, synergistic combos for chromothripsis tumors, BGB or cisplatin IC20 combos (AID 1671454; in the data active means inhibition above about 80%;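 further: cells exposed for 96 h before readout; 0% = vehicle DMSO and 100% = killing by high DMSO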); details: CRL2098 osteosarcoma cells, drug combinations, stronger effect = higher value
[10] = HD-MB03 medulloblastoma cell growth inhibition, synergistic combos for chromothripsis tumors, BGB or cisplatin IC20 combos (AID 1671455; in the data active means inhibition above about 83%;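 further: 0% = vehicle DMSO and 100% = high DMSO as cytotoxic control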); details: HD-MB03 medulloblastoma cells, stronger effect = higher value
[11] = UWB1.289 ovarian carcinoma cell growth inhibition, synergistic combos for chromothripsis tumors, BGB or cisplatin combos (AID 1671456; in the data active means inhibition above about 80%;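 further: cells exposed to compound for four days; 0% = vehicle DMSO and 100% = killing by high DMSO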); details: UWB1.289 ovarian carcinoma cells, stronger effect = higher value
[12] = LFS_MB_2R medulloblastoma cell growth inhibition, synergistic combos for chromothripsis tumors, cisplatin combos (AID 1671457; in the data active means inhibition above about 80%;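 further: cells exposed to compound for four days before readout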); details: LFS_MB_2R medulloblastoma cells, stronger effect = higher value
[13] = MDA-MB-436 breast carcinoma cell growth inhibition, synergistic combos for chromothripsis tumors, BGB or cisplatin combos (AID 1671458; call rule not given here;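 further: cells exposed for 96 hours; 0% = vehicle DMSO and 100% = killing by high DMSO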); details: MDA-MB-436 breast carcinoma growth inhibition, drug combinations, stronger effect = higher value
[14] = UWB1.289_BRCA1 ovarian cancer growth, cell-based, BGB or cisplatin combinations (AID 1671459; in the data active means inhibition above about 80%); details: UWB1.289 BRCA1 ovarian carcinoma, drug combinations, stronger effect = higher value
[15] = growth inhibition of BT084 medulloblastoma cells, cell-based, ICGC_MB145, cisplatin and BGB IC40 combos (AID 1671461; in the data active means inhibition above about 80%;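 further: cells exposed to drugs for 96 hours; 0% = vehicle DMSO and 100% = high DMSO full killing control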); details: drug combinations, stronger effect = higher value
[16] = growth inhibition of RCMB18 medulloblastoma cells, cell-based, cisplatin and BGB IC40 combos (AID 1671462; in the data active means inhibition above about 80%;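 further: cells exposed to compound for four days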); details: stronger effect = higher value
[17] = growth inhibition of CRL1545 osteosarcoma cells, cell-based, cisplatin and BGB IC20 combos (AID 1671464; in the data active means inhibition above about 80%;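 further: cells exposed to compound for 96 hours before readout; 0% = vehicle DMSO and 100% = high DMSO killing control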); details: stronger effect = higher value
[18] = measured here: combination with BGB IC40, at 0.05 µM
[19] = measured here: with BGB IC20 combination, at 0.5 µM
[20] = measured here: with cisplatin IC20 combination, at 0.5 µM
[21] = measured here: combination with cisplatin, at 0.5 µM
[22] = measured here: combination with cisplatin, at 5 µM

## O=C(NCC1(c2nc(-c3ccccc3)cs2)CCOCC1)c1cccc(-c2noc(C(F)(F)F)n2)c1
[1]; stronger effect = lower value, cell number ratio, induced over uninduced
  fold change: 0.836 (inactive)
[1]; measured here: relative caspase fold change +Dox/-Dox
  fold change: 0.412
[1]; measured here: total cells with miR-34 induction, stronger effect = lower value
  cell count: 6620
[1]; measured here: total cells without miR-34 induction
  cell count: 7920
[2]; MELAS cybrid survival, CellTiter-Glo 48 h, stronger effect = higher value
  z-score: 0.0872 (inactive)
[2]; Rieske KO mouse fibroblast survival, CellTiter-Glo 72 h
  z-score: 0.109
[3]; at 0.000305 µM, OCI-C5x cells, with rucaparib 10 µM, 100% = cells with rucaparib alone
  viability: 124% (inactive)
[3]; at 0.000305 µM, OCI-C5x cells, without rucaparib
  viability: 111% (inactive)
[3]; at 0.000305 µM, OCI-P5x cells, with rucaparib 20 µM, 100% = cells with rucaparib alone
  viability: 98.3% (active)
[3]; at 0.000305 µM, OCI-P5x cells, without rucaparib
  viability: 94.3% (active)
[3]; at 0.00122 µM, OCI-C5x cells, with rucaparib 10 µM, 100% = cells with rucaparib alone
  viability: 128% (inactive)
[3]; at 0.00122 µM, OCI-C5x cells, without rucaparib
  viability: 113% (inactive)
[3]; at 0.00122 µM, OCI-P5x cells, with rucaparib 20 µM, 100% = cells with rucaparib alone
  viability: 104% (inactive)
[3]; at 0.00122 µM, OCI-P5x cells, without rucaparib
  viability: 101% (inactive)
[3]; at 0.00488 µM, OCI-C5x cells, with rucaparib 10 µM, 100% = cells with rucaparib alone
  viability: 127% (inactive)
[3]; at 0.00488 µM, OCI-C5x cells, without rucaparib
  viability: 117% (inactive)
[3]; at 0.00488 µM, OCI-P5x cells, with rucaparib 20 µM, 100% = cells with rucaparib alone
  viability: 95.9% (active)
[3]; at 0.00488 µM, OCI-P5x cells, without rucaparib
  viability: 97.2% (active)
[3]; at 0.0195 µM, OCI-C5x cells, with rucaparib 10 µM, 100% = cells with rucaparib alone
  viability: 120% (inactive)
[3]; at 0.0195 µM, OCI-C5x cells, without rucaparib
  viability: 104% (inactive)
[3]; at 0.0195 µM, OCI-P5x cells, with rucaparib 20 µM, 100% = cells with rucaparib alone
  viability: 95.5% (active)
[3]; at 0.0195 µM, OCI-P5x cells, without rucaparib
  viability: 89.1% (active)
[3]; at 0.0781 µM, OCI-C5x cells, with rucaparib 10 µM, 100% = cells with rucaparib alone
  viability: 109% (inactive)
[3]; at 0.0781 µM, OCI-C5x cells, without rucaparib
  viability: 106% (inactive)
[3]; at 0.0781 µM, OCI-P5x cells, with rucaparib 20 µM, 100% = cells with rucaparib alone
  viability: 94% (active)
[3]; at 0.0781 µM, OCI-P5x cells, without rucaparib
  viability: 94.9% (active)
[3]; at 0.313 µM, OCI-C5x cells, with rucaparib 10 µM, 100% = cells with rucaparib alone
  viability: 132% (inactive)
[3]; at 0.313 µM, OCI-C5x cells, without rucaparib
  viability: 102% (inactive)
[3]; at 0.313 µM, OCI-P5x cells, with rucaparib 20 µM, 100% = cells with rucaparib alone
  viability: 95.8% (active)
[3]; at 0.313 µM, OCI-P5x cells, without rucaparib
  viability: 90.7% (active)
[3]; at 1.25 µM, OCI-C5x cells, with rucaparib 10 µM, 100% = cells with rucaparib alone
  viability: 135% (inactive)
[3]; at 1.25 µM, OCI-C5x cells, without rucaparib
  viability: 117% (inactive)
[3]; at 1.25 µM, OCI-P5x cells, with rucaparib 20 µM, 100% = cells with rucaparib alone
  viability: 88.1% (active)
[3]; at 1.25 µM, OCI-P5x cells, without rucaparib
  viability: 89.8% (active)
[3]; at 5 µM, OCI-C5x cells, with rucaparib 10 µM, 100% = cells with rucaparib alone
  viability: 158% (inactive)
[3]; at 5 µM, OCI-C5x cells, without rucaparib
  viability: 127% (inactive)
[3]; at 5 µM, OCI-P5x cells, with rucaparib 20 µM, 100% = cells with rucaparib alone
  viability: 78.7% (active)
[3]; at 5 µM, OCI-P5x cells, without rucaparib
  viability: 84.2% (active)
[4]; at 0.5 µM, stronger effect = higher value
  inhibition: 16.1% (inactive) and -6.25% (inactive)
[4]; measured here: combination with BGB IC20, at 0.005 µM
  inhibition: 1.8% and 4.15%
[4]; measured here: combination with BGB IC40, at 0.005 µM
  inhibition: 2.63% and 14.3%
[4]; [18]
  inhibition: -10.8% and -1.22%
[4]; measured here: combination with cisplatin, at 0.5 µM, stronger effect = higher value
  inhibition: 3.22% and -32.3%
[4]; measured here: combination with cisplatin, at 5 µM, stronger effect = higher value
  inhibition: -16.9% and -3.34%
[5]; BGB combo, at 5 µM
  inhibition: -23% and 15.5%
[5]; at 0.5 µM
  inhibition: -32.5% (inactive) and 16.4% (inactive)
[5]; cisplatin combo, at 5 µM
  inhibition: -16.3% and 0.452%
[5]; [19]
  inhibition: -30.2% and 18.4%
[5]; [20]
  inhibition: -45.4% and 11.4%
[5]; single agent, at 5 µM
  inhibition: -5.15% and 25.1%
[6]; BGB IC20 combo, at 0.005 µM
  inhibition: -22.9% and 2.76%
[6]; BGB IC40 combo, at 0.005 µM
  inhibition: 9.28% and 13%
[6]; BGB IC40 combo, at 0.05 µM
  inhibition: -3.89% and 21%
[6]; at 0.5 µM
  inhibition: -16.1% (inactive) and 2.22% (inactive)
[6]; cisplatin combo, at 0.05 µM
  inhibition: -6.8% and 18.1%
[6]; cisplatin combo, at 0.5 µM
  inhibition: -20% and 9.29%
[6]; cisplatin combo, at 5 µM
  inhibition: -12.6% and -9.9%
[6]; measured here: 5 uM single agent, at 5 µM
  inhibition: -22.5% and 19.3%
[7]; at 0.5 µM
  inhibition: -33% (inactive) and -1.8% (inactive)
[7]; [18]
  inhibition: -32.4% and 10.2%
[7]; [21]
  inhibition: -76.1% and -10.4%
[7]; [22]
  inhibition: -10.4% and -0.263%
[8]; at 0.5 µM
  inhibition: -28.5% (inactive) and 1.8% (inactive)
[8]; measured here: with BGB IC20, at 0.5 µM
  inhibition: -38.8% and -0.919%
[8]; measured here: with BGB IC20, at 5 µM
  inhibition: -58.5% and 4.11%
[8]; measured here: with cisplatin IC20, at 0.5 µM
  inhibition: -26.7% and 6.6%
[8]; measured here: with cisplatin IC20, at 5 µM
  inhibition: -31.5% and 8.1%
[8]; single agent, at 5 µM
  inhibition: -23.9% and 9.32%
[9]; at 0.5 µM
  inhibition: -56.1% (inactive) and -1.16% (inactive)
[9]; measured here: combination with BGB at IC20, at 0.5 µM
  inhibition: -61.3% and -10.8%
[9]; measured here: combination with cisplatin at IC20, at 0.5 µM
  inhibition: -66.8% and 10.9%
[10]; at 0.5 µM
  inhibition: -15.6% (inactive) and 10.1% (inactive)
[10]; measured here: combo with BGB at IC20, at 0.5 µM
  inhibition: -9.59% and 1.06%
[10]; measured here: combo with cisplatin at IC20, at 0.5 µM
  inhibition: -27.9% and 14.3%
[11]; at 0.5 µM
  inhibition: -12.3% (inactive) and 13.4% (inactive)
[11]; measured here: inhibition with BGB combination, at 0.05 µM
  inhibition: -8.63% and 3.2%
[11]; measured here: inhibition with cisplatin combination, at 0.05 µM
  inhibition: 0.295% and 28.5%
[12]; at 0.5 µM
  inhibition: 0.9% (inactive) and 4.52% (inactive)
[12]; [21]
  inhibition: 0.458% and 8.71%
[12]; [22]
  inhibition: -55.5% and 22.9%
[13]; at 0.5 µM
  inhibition: -6.26% (inactive) and 2.54% (inactive)
[13]; measured here: BGB combination, at 0.5 µM
  inhibition: -4.1% and 0.779%
[13]; measured here: BGB combination, at 5 µM
  inhibition: -10.4% and -5.25%
[13]; measured here: cisplatin combination, at 0.5 µM
  inhibition: -10.7% and 8.48%
[13]; measured here: cisplatin combination, at 5 µM
  inhibition: -13.8% and 11%
[14]; BGB combination, concentration series, at 5 µM
  inhibition: -15.2% and 14.2%
[14]; at 0.5 µM
  inhibition: -10.2% (inactive) and 7.86% (inactive)
[14]; cisplatin combination, concentration series, at 5 µM
  inhibition: 8.95% and 1.52%
[15]; at 0.5 µM
  inhibition: -4.68% (inactive) and 10.6% (inactive)
[15]; cisplatin combination, at 0.5 µM
  inhibition: -2.52% and 12.6%
[15]; cisplatin combination, at 5 µM
  inhibition: 12.8% and 27.4%
[15]; measured here: BGB IC40 combination 0.05 uM, at 0.05 µM
  inhibition: 16% and -10.3%
[15]; single agent, at 5 µM
  inhibition: 15.3% and 24.7%
[16]; at 0.5 µM
  inhibition: -34.6% (inactive) and 5.45% (inactive)
[16]; cisplatin combo, at 5 µM
  inhibition: -80.8% and -19.2%
[16]; measured here: BGB IC40 combination, at 0.05 µM
  inhibition: -21% and 1.81%
[16]; [21]
  inhibition: -74.6% and 3.89%
[16]; single agent, at 5 µM
  inhibition: 14.7% and 26.4%
[17]; at 0.5 µM
  inhibition: -45.6% (inactive) and -15.7% (inactive)
[17]; [19]
  inhibition: -23% and -21.2%
[17]; [20]
  inhibition: -60.5% and -14.7%
[17]; single agent, at 0.05 µM
  inhibition: -48% and 14.2%
[17]; single agent, at 5 µM
  inhibition: 36.5% and 43.7%
